Experimental data published in ChEMBL document CHEMBL3988442, “University of Dundee, Small-Polar-MMV Screening Library” (2021).
For some assays here: Measured potencies and affinities stand elsewhere.

Tests used:
Design in all cases: scale not given: direction of the effect not stated beside the values
[1] = target: Protein translocase subunit SecA (Escherichia coli (strain K12)) (UniProt P10408); test: Assay to Identify E. coli SecA ATPase Inhibitors; assay type: functional; conditions: 30 µM
[2] = target: T1, Ubiquitin-activating enzyme e1, putative (Leishmania donovani (strain BPK282A1)) (UniProt E9BSI1); test: Leishmania donovani Ubiquitin Activating Enzyme (LdE1); assay type: functional; conditions: 30 µM
T1 sequence (whole entry): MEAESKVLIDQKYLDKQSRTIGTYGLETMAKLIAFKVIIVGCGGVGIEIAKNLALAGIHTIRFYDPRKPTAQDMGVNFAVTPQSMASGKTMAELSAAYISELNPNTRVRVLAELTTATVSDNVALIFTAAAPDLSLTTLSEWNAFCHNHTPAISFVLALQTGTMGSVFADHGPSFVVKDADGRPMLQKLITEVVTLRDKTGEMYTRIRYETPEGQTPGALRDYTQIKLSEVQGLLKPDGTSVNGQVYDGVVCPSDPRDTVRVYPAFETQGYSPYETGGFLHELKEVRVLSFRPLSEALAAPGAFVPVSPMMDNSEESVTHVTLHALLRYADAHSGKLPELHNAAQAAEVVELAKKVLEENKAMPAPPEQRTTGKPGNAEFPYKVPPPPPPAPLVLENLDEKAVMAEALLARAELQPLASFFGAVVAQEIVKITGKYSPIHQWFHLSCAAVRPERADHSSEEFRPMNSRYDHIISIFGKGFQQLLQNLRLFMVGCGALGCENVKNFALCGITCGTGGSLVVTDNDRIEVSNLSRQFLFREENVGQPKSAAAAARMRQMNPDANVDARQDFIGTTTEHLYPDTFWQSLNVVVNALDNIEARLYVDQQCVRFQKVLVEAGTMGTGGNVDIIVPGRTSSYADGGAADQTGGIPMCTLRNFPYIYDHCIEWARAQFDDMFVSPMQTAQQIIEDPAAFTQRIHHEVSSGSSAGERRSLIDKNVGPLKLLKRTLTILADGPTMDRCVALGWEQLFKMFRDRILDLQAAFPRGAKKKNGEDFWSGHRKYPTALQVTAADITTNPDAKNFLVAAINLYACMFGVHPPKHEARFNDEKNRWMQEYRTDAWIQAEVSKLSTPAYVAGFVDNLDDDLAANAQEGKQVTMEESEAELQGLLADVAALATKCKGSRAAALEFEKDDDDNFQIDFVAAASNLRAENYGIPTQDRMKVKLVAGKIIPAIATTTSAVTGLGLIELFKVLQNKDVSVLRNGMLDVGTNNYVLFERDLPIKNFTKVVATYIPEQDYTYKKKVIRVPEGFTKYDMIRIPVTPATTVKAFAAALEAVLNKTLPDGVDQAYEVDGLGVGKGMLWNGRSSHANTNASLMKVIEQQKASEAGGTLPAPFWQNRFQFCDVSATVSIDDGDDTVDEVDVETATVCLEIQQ

[3] = target: Sialic acid-binding Ig-like lectin 9 (Homo sapiens) (UniProt Q9Y336); test: Hs-Siglec9 ALPHAscreen SOP 20170721; conditions: 10 µM
Chain of Sialic acid-binding Ig-like lectin 9 (Homo sapiens) (Q9Y336 whole entry): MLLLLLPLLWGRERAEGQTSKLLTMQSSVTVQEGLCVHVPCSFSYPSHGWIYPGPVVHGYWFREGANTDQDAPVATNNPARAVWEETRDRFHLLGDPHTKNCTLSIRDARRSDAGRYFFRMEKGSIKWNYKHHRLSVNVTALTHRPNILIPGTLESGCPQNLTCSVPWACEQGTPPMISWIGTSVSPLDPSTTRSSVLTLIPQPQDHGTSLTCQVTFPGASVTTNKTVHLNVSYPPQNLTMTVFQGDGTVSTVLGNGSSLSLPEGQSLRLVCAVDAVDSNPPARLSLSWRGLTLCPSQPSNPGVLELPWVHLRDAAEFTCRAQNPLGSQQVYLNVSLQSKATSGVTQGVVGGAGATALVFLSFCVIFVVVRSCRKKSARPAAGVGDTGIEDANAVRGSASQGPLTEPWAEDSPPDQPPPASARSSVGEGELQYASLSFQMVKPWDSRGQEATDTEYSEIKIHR

[4] = test system: Trypanosoma cruzi; test: Trypanosoma cruzi phosphomannomutase and mannose-1-phosphate guanylyltransferase assay; assay type: functional; conditions: 10 µM
[5] = target: T2, Arginase-2, mitochondrial (Homo sapiens) (UniProt P78540); test: in vitro enzyme assay to detect the production of urea directly proportional to the activity of Arginase II; assay type: functional; conditions: 33.3 µM; also: in the data most compounds retested in dose-response had high values
T2 sequence (whole entry): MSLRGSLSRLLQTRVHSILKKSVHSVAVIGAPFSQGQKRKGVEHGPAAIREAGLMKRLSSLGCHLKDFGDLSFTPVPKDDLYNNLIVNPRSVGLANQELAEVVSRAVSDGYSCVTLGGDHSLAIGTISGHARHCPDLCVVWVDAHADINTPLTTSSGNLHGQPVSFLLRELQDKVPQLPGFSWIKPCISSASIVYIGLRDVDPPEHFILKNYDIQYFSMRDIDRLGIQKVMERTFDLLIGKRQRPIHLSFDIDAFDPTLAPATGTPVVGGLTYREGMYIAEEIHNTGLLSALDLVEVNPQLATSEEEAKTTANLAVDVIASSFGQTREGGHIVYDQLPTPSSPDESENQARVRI

[6] = target: T3, Proteasome subunit beta (Trypanosoma cruzi) (UniProt O96673); test: Trypanosoma cruzi proteasome chymotrypsin-like activity (TcProtChymo) assay.; also: in the data most compounds retested in dose-response had high values; assay type: functional; conditions: 9.37 µM
T3 sequence (whole entry): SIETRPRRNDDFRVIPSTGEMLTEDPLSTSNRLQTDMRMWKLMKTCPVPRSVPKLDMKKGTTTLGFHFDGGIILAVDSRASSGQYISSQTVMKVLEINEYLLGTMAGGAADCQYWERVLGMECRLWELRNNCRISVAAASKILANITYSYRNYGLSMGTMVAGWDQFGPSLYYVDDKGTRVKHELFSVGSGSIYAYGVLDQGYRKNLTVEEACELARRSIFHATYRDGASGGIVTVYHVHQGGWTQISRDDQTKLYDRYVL

[7] = species: Homo sapiens; test: To identify inhibition of the IFN signalling (Jak-Stat) pathway via expression of an eGFP reporter gene under the control of an IFN-stimulated response element (ISRE) containing MxA promoter.; assay type: functional; conditions: 30 µM
[8] = target: T4, Tyrosyl-tRNA synthetase, putative (Trypanosoma cruzi (strain CL Brener)) (UniProt Q4DSP6); test: Trypanosoma cruzi tyrosyl tRNA synthetase (TcYRS) _High Tyrosine SOP; assay type: functional; conditions: 30 µM; also: in the data most compounds retested in dose-response had high values
T4 sequence (whole entry): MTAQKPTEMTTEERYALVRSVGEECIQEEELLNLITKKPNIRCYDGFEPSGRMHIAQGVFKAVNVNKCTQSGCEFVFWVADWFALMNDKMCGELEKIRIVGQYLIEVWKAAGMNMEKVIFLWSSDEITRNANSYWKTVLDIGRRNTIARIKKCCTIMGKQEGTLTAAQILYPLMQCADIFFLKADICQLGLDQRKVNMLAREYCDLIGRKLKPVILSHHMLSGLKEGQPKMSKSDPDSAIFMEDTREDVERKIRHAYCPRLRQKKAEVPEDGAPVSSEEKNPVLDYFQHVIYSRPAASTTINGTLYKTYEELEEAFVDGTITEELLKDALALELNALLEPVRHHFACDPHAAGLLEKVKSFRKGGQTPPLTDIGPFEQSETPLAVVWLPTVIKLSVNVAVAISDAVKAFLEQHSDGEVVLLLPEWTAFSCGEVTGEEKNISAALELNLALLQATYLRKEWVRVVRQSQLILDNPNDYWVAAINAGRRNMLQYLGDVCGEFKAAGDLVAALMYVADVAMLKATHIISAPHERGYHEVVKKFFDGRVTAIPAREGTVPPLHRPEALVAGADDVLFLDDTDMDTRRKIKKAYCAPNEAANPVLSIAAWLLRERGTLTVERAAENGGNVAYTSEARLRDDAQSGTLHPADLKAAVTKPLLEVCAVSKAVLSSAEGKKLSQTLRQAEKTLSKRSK

[9] = target: T4, Tyrosyl-tRNA synthetase, putative (Trypanosoma cruzi (strain CL Brener)); test: Trypanosoma cruzi tyrosyl tRNA synthetase (TcYRS) SOP; assay type: functional; conditions: 30 µM
[10] = target: Chromo domain-containing protein 1 (Saccharomyces cerevisiae (strain ATCC 204508 / S288c) (Baker's yeast)) (UniProt P32657); test: ScCHD-1 Enzyme Inhibition Assay; assay type: functional; conditions: 30 µM; also: in the data most compounds retested in dose-response had high values
Chain of Chromo domain-containing protein 1 (Saccharomyces cerevisiae (strain ATCC 204508 / S288c) (Baker's yeast)) (P32657 whole entry, the tested form may be a part): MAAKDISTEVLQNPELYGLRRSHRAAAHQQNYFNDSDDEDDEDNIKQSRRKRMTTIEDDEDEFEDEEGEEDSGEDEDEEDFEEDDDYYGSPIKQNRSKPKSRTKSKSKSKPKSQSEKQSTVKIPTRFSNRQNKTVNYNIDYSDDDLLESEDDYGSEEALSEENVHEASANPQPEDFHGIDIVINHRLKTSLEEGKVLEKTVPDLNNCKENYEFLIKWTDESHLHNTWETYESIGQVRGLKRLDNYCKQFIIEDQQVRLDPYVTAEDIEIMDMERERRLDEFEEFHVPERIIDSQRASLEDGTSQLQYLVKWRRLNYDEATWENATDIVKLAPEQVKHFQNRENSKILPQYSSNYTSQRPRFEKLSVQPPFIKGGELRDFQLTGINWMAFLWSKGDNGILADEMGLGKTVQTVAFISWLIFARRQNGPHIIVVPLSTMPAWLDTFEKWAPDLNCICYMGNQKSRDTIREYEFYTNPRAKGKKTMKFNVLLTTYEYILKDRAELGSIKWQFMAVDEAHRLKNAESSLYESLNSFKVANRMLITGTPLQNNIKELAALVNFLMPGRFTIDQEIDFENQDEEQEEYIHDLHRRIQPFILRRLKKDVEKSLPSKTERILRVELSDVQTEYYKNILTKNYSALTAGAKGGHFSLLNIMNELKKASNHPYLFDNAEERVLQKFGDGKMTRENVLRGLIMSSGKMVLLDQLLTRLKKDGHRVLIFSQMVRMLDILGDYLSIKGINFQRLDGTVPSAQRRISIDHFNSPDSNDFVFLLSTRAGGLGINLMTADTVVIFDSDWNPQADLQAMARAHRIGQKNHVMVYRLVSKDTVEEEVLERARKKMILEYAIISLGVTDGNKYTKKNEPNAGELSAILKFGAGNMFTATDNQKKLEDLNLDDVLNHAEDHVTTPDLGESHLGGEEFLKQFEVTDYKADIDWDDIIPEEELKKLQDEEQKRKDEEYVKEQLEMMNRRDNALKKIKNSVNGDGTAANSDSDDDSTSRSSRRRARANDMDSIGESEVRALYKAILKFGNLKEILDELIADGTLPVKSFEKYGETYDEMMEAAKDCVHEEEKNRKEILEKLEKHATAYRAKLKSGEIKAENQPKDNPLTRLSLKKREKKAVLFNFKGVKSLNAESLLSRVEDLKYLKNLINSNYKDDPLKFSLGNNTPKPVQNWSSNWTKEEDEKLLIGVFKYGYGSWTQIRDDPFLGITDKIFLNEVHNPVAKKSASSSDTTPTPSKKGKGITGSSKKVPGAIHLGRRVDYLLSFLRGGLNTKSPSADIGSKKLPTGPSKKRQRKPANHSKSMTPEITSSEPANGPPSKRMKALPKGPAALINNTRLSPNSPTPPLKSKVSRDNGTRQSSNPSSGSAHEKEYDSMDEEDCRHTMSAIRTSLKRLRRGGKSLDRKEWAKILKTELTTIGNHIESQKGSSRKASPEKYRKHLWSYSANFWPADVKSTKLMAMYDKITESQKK

Chain of Protein translocase subunit SecA (Escherichia coli (strain K12)) (P10408 whole entry): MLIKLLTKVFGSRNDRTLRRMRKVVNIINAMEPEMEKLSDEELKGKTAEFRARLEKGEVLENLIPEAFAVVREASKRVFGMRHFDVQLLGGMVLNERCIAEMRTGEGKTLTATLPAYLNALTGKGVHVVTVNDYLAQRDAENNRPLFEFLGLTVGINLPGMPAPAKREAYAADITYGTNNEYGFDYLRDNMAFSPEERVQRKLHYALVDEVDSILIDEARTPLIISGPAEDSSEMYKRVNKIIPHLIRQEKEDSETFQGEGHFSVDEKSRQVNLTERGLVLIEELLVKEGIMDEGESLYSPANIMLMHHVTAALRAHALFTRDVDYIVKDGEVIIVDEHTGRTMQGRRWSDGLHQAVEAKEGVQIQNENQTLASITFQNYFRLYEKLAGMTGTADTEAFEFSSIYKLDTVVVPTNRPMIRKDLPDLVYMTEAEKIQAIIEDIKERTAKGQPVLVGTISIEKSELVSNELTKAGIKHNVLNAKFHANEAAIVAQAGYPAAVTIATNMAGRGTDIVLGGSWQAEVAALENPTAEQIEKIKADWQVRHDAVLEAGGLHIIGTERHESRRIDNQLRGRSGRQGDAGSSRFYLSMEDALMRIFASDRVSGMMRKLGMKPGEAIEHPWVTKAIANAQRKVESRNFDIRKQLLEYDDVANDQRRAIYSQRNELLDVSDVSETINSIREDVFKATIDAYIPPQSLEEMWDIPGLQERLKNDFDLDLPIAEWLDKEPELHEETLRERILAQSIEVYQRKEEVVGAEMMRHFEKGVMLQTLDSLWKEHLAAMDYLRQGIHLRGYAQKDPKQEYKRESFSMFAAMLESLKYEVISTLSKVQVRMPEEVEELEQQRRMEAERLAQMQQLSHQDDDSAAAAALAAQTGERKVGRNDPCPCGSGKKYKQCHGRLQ

Structure (SMILES) | Percent Effect [1] [%] | Percent Effect [2] [%] | Percent Effect [3] [%] | Percent Effect [4] [%] | Percent Effect [5] [%] | Percent Effect [6] [%] | Percent Effect [7] [%] | Percent Effect [8] [%] | Percent Effect [9] [%] | Percent Effect [10] [%]
Cc1cc(C)n(CC2CN(Cc3nc(-c4ccco4)no3)CCO2)n1 (stereo not given) | -4.45 | 23.4 | 7.28 | 5.78 | 1.43 | 8.25 | 12.5 | 5.88 | 23.5 | -11.8
COCCN1C[C@H]2[C@@H](C1)N(C(=O)c1cccs1)CC[C@H]2OC | -5.76 | -108 | 1.61 | 7.11 | -6.07 | 4.5 | -13.9 | 1.58 | 7.69 | 1.4
CS(=O)(=O)N1CCC(c2nnc3ccc(C(=O)N4CCCC4)cn23)C1 (stereo not given) | -4.16 | -42.9 | -5.27 | -3.8 | -2.02 | 16.9 | 6.07 | 0.526 | 5.13 | -3.44
Cc1nn(C)c(N(C)C)c1CNC(C)COc1cccc(F)c1 (stereo not given) | -4.28 | -5.2 | -1.85 | -6.16 | -2.66 | 5.26 | 9.12 | -3.92 | -4.71 | -2.29
CCS(=O)(=O)N1CCC2(CC1)CN(Cc1ccccn1)C(=O)CO2 | 2.67 | 1.3 | 1.21 | -0.487 | 1.62 | 3.44 | -2.87 | -1.58 | 0 | 2.48
CCn1cc2c(n1)C(COC)CN(C(=O)COc1ccccc1C)C2 (stereo not given) | -5.08 | -3.9 | 1.02 | -5.16 | -13.4 | 11 | 4.86 | 2.63 | 5.13 | 2.06
CC(C)N1CCO[C@H]2CN(C(=O)c3ccoc3)C[C@H]21 | -6.85 | 3.9 | -7.81 | -1.66 | 2.43 | 4.85 | 0.754 | 5.79 | 10.3 | 3.83
Cc1cc(C2CCCN(C(=O)c3c(C)nn4cccnc34)C2)n[nH]1 (stereo not given) | -3.7 | 8 | 6.1 | -2.21 | 0.444 | 6.7 | 9.89 | 2.63 | 5.13 | -4.49
c1ccc(-c2nc(CN3CCc4c(ncn4C4CC4)C3)cs2)cc1 | -0.517 | 5.2 | -12.1 | -0.933 | -7.99 | 16 | 28.5 | 12.8 | 18.8 | -8.68
CN1CCCn2c(nc(CNC(=O)c3ccsc3)cc2=O)C1 | -0.659 | 1.3 | -2.49 | -8.28 | 6.07 | 5.56 | -5.79 | 1.58 | 5.13 | -0.931
CN(Cc1ccccc1)CC(O)Cn1cnc2ccccc2c1=O (stereo not given) | -0.933 | 2.56 | 0.642 | 4.79 | 9.84 | -2.13 | 12.8 | 0.478 | 6.02 | 0.379
Cc1ncc(-c2ccnc(N3CCCCC3)n2)c(=O)[nH]1 | -0.483 | 8 | 1.07 | -8.84 | -0.887 | 9.07 | 21.2 | 0.526 | 5.13 | -11.6
COC(=O)C1CCN(C(=O)c2ccc(C)c(NS(C)(=O)=O)c2)CC1 | -9.4 | -5.41 | -2.25 | -3.2 | -3.85 | 8.9 | -0.867 | 1.6 | 2.44 | 5.38
CN(C)C(=O)N1C[C@H]2CCC[C@@]2(COc2ccccn2)C1 | -6.8 | 6.49 | -3.98 | -4.58 | -6.07 | 10.9 | 6.85 | -0.526 | 5.13 | -2.37
Cc1cnn(CC2CCCN2C(=O)c2cc(Cl)ccc2F)c1 (stereo not given) | -1.32 | 2.6 | -6.93 | -0.933 | 5.12 | 4.91 | 10.8 | -1.96 | -2.35 | 2.99
CC(C)n1ccnc1CN1CCCN(C(=O)c2cc(Cl)c[nH]2)CC1 | -0.854 | 10.3 | -9.31 | -3.1 | 11.5 | 16.1 | 10.8 | 6.22 | 18.1 | -3.25
CN(C(=O)CN1CCOC(Cn2cccn2)C1)c1nccs1 (stereo not given) | -7.38 | 18.2 | 0.761 | 4.29 | -4.71 | 11.8 | -5.33 | 3.92 | 21.2 | -15
O=C(CCOc1ccc(Cl)cc1)N1CCN(c2cnccn2)CC1 | -5.29 | 18.2 | 5.24 | -0.746 | 0.615 | 10.2 | 25.2 | 9.8 | 21.2 | -8.03
Cc1ccc(-c2nc(CCNC(=O)NC3CCN(C)CC3)co2)cc1 | -4.38 | 8 | -2.04 | 1.81 | -4.88 | 12.3 | 9.37 | 3.68 | 5.13 | -12.9
Fc1cnc(N2CCOCC3(CCCN(c4nncs4)C3)C2)nc1 (stereo not given) | -8.43 | 6.49 | -1.88 | -2.63 | -5.26 | 10.5 | -23.8 | 1.58 | 7.69 | 0.128
COc1ncccc1CNC(=O)c1cccnc1O | -1.81 | 12.8 | -3.2 | 5.35 | 1.23 | 8.79 | -10.7 | 11 | 22.9 | -2.93
Cc1cc2c(=O)n3c(nc2s1)CCN(Cc1cnc(C(C)C)nc1)CC3 | -1.05 | 4 | -0.31 | -7.69 | 3.98 | 5.91 | 28.4 | 0 | 5 | -25.8
Cc1cc(NC(=O)NCC2CCOC2)no1 (stereo not given) | 0.735 | 10.7 | 0.0318 | -6.63 | 9.76 | 5 | 5.61 | 4.74 | 7.69 | -11.3
